From PubChem BioAssay AID1259245 (Vanderbilt High Throughput Screening Facility, 2017) come the findings set out here.

“And” between values parts separate entries of the source, which are not always exact repeats. Equal entries are not always repeated. The campaign covered roughly 40,000 compounds. About 1,400 (3.5%) were called active. This is one part of a sample in which actives are shown more often than they occur.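 Rule for the calls: active = any of four per-well response measures lying three or more SD from its plate-wide compound average, in either direction; inactive = the rest, inconclusive results apart.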

Voltage-dependent calcium channel gamma-2 subunit (Mus musculus) + Glutamate receptor 2 (Rattus norvegicus), sequence (O88602 whole entry, looked up): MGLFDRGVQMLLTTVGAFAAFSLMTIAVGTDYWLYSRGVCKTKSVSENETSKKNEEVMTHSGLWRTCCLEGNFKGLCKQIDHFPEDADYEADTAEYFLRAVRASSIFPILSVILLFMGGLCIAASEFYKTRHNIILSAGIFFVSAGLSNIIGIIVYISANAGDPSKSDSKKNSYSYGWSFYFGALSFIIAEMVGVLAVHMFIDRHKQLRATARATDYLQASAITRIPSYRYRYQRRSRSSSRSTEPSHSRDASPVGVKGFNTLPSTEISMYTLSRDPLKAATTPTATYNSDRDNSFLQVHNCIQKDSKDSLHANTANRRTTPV
Voltage-dependent calcium channel gamma-2 subunit (Mus musculus) + Glutamate receptor 2 (Rattus norvegicus), sequence (P19491 whole entry, looked up): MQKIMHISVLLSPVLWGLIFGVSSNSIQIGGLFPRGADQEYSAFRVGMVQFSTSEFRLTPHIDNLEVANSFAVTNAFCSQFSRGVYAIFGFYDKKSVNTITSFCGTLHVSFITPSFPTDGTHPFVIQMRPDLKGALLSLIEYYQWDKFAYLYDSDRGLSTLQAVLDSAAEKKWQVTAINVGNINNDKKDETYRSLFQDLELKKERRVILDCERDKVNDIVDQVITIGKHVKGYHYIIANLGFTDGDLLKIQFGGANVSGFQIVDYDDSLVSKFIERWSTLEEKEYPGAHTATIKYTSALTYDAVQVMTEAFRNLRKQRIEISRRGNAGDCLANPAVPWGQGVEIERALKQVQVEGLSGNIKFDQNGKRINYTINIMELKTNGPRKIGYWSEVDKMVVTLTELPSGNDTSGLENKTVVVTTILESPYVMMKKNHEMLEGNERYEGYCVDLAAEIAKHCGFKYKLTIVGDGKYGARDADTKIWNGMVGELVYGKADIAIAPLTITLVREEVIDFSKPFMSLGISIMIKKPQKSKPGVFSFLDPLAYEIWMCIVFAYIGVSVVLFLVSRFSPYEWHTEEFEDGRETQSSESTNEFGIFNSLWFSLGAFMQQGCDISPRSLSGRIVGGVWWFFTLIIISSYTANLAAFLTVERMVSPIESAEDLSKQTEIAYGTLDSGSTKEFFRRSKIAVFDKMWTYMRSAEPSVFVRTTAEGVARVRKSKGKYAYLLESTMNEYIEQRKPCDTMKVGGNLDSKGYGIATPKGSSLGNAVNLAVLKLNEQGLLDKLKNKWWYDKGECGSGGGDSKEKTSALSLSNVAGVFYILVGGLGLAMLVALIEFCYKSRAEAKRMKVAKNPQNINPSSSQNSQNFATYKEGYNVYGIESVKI

This assay concerns the target Voltage-dependent calcium channel gamma-2 subunit (Mus musculus) + Glutamate receptor 2 (Rattus norvegicus) (UniProt O88602+P19491). Kind of assay: modulators of GluA2-stargazin AMPA receptor complexes, primary screen, cell-based, membrane potential dye (AID 1259245). As to conditions: HEK293 GluA2+stargazin, membrane potential dye (FDSS), glutamate EC50, at 30 µM, hits were called plate by plate, in both directions; compound max-min signal: compound-alone response (agonism); glutamate slope, % of max: measured here: glutamate response slope, % max.
Regarding `O=C(Nc1cccc(N2CCCCC2=O)c1)c1cc([N+](=O)[O-])ccc1Cl`, the compound max-min signal came to 0.113; the glutamate response, % of max was 24.4% (inactive); the glutamate slope, % of max was 52.2%.

Turning to `Cc1c(-c2ccccc2)c(=O)oc2c3c(ccc12)OCN(Cc1cccnc1)C3`, the compound max-min signal is 0.117; the glutamate response, % of max was 15.5% (inactive); the glutamate slope, % of max amounted to 35%.

Regarding `COc1ccc(/C=C2\Oc3c(ccc4c3CN(c3ccc(F)cc3)CO4)C2=O)c(OC)c1OC`, the compound max-min signal was 0.103; the glutamate response, % of max is 23.7% (inactive); the glutamate slope, % of max turned out to be 51.7%.

For the molecule `CC(=O)NCCn1ncc2c(N3CCN(c4ccccc4)CC3)ncnc21`, the compound max-min signal is 0.109; the glutamate response, % of max was 30% (inactive); the glutamate slope, % of max was 56.7%.

For the molecule `COc1ccc(NC(=O)COc2ccccc2F)cc1N1CCCCC1=O`, the compound max-min signal was 0.0429; the glutamate response, % of max was 20.8% (inactive); the glutamate slope, % of max turned out to be 35.3%.

For the molecule `O=C(NC(C(=O)O)C12CC3CC(CC(C3)C1)C2)c1cc([N+](=O)[O-])ccc1Cl` (stereo unspecified), the compound max-min signal was 0.0736; the glutamate response, % of max is 35.4% (inactive); the glutamate slope, % of max is 56.5%.

Turning to `Cc1cccc(Cn2c(=O)c3c(nc4n(-c5ccccc5O)c(C)c(C)n34)n(C)c2=O)c1`, the compound max-min signal was 0.11; the glutamate response, % of max was 3.33% (active); the glutamate slope, % of max worked out at 16.2%.

With `COc1ccc(CCNC(=O)Nc2c[nH]c3ccccc23)cc1`, the compound max-min signal stood at 0.127; the glutamate response, % of max was 40.6% (inactive); the glutamate slope, % of max turned out to be 64.1%.

With `CCC(C)NC(=O)/C=C/c1cc(OC)ccc1OC` (stereo unspecified), the compound max-min signal was 0.0444 and 0.0831; the glutamate response, % of max was 100% (inactive) and 35.1% (inactive); the glutamate slope, % of max is 112% and 48.5%.

`CC(=O)NCCn1ncc2c(N3CCOCC3)ncnc21`: the compound max-min signal came out at 0.0821; the glutamate response, % of max is 32.3% (inactive); the glutamate slope, % of max came to 59.3%.

For `COc1cc([N+](=O)[O-])ccc1NC(=O)c1ccccc1NS(=O)(=O)c1ccccc1`, the compound max-min signal stood at 0.141; the glutamate response, % of max is 22.1% (active); the glutamate slope, % of max stood at 34.2%.

As to `Cc1cc(C)n(CCNC(=O)c2nc(-c3cnccn3)no2)n1`, the compound max-min signal was determined as 0.147; the glutamate response, % of max is 48.6% (inactive); the glutamate slope, % of max came out at 86.3%.

`O=C(CCCn1nc(-c2ccc(Cl)cc2)ccc1=O)Nc1ccc(F)c(F)c1`: the compound max-min signal stood at 0.175; the glutamate response, % of max was 35.4% (inactive); the glutamate slope, % of max is 51.5%.

Turning to `CCOc1ccccc1Nc1nnc(Cc2ccc(OC)cc2)c(=O)[nH]1`, the compound max-min signal was found to be 0.0678; the glutamate response, % of max is 46% (inactive); the glutamate slope, % of max was found to be 67.9%.

For `O=C(NC(C(=O)N1CCCCC1)C12CC3CC(CC(C3)C1)C2)c1ccc(F)cc1` (stereo unspecified), the compound max-min signal was 0.0524; the glutamate response, % of max is 56.1% (active); the glutamate slope, % of max turned out to be 79.2%.

`CCOC(=O)N1CCN(/C=C2\Oc3c(ccc(O)c3C)C2=O)CC1`: the compound max-min signal came out at 0.132; the glutamate response, % of max is 21.6% (inactive); the glutamate slope, % of max came out at 32.3%.

Turning to `O=S(=O)(CCCOc1ccc(F)cc1)NCCCc1ccccc1`, the compound max-min signal worked out at 0.118; the glutamate response, % of max is 50.6% (inactive); the glutamate slope, % of max is 66.1%.

`C=CCOC(=O)COc1ccc2c(c1)O/C(=C\c1cc(OC)ccc1OC)C2=O`: the compound max-min signal came out at 0.106; the glutamate response, % of max was 58.4% (inactive); the glutamate slope, % of max is 60.4%.

Turning to `CCOCCn1c(=O)c2c(nc3n2CCCN3c2ccc(Br)cc2)n(C)c1=O`, the compound max-min signal was found to be 0.127; the glutamate response, % of max was 46.2% (inactive); the glutamate slope, % of max came out at 67.4%.

With `COCc1cnc2c(c1SCc1ccc(Br)cc1)c(=O)n(C)c(=O)n2C`, the compound max-min signal was 0.0342; the glutamate response, % of max was 27% (inactive); the glutamate slope, % of max came to 47.1%.

As for `O=S(=O)(NCC#CCN1CCc2ccccc2C1)c1ccc(Br)cc1`, the compound max-min signal was 0.0488; the glutamate response, % of max was 43.9% (inactive); the glutamate slope, % of max was found to be 66.2%.

Regarding `O=S(=O)(c1ccc2c(c1)CCCC2)N1CCN(c2ccc3nncn3n2)CC1`, the compound max-min signal worked out at 0.0592; the glutamate response, % of max was 23.2% (inactive); the glutamate slope, % of max was found to be 46.1%.

On to `Cn1cccc1C(CNS(=O)(=O)c1ccc(F)cc1)N1CCOCC1` (stereo unspecified), for which the compound max-min signal was determined as 0.0736; the glutamate response, % of max is 28.1% (inactive); the glutamate slope, % of max stood at 55.5%.

For `CCOc1ccc2nc(NC(=O)c3ccc(S(=O)(=O)Nc4cccnc4)o3)sc2c1`, the compound max-min signal worked out at 0.179; the glutamate response, % of max is 32% (active); the glutamate slope, % of max was 55.6%.

On to `COc1ccc(S(=O)(=O)Nc2ccc(N3CCCCS3(=O)=O)cc2)cc1F`, for which the compound max-min signal turned out to be 0.0701; the glutamate response, % of max is 25.7% (inactive); the glutamate slope, % of max was determined as 44.9%.

For the molecule `Cc1cc(C(=O)O)c2cccc(Cl)c2n1`, the compound max-min signal is 0.0395 and 0.0789; the glutamate response, % of max is 80.9% (inactive) and 28.3% (inactive); the glutamate slope, % of max is 99.3% and 46.1%.

`CCCc1ccc(C(=O)NCC(C)(O)COC)cc1` (stereo unspecified): the compound max-min signal was 0.117; the glutamate response, % of max was 37.6% (inactive); the glutamate slope, % of max is 59.3%.

In the case of `Cc1nc2ccccn2c1C(=O)Nc1ccc2c(c1)CC(=O)N2C`, the compound max-min signal turned out to be 0.213; the glutamate response, % of max is 46.6% (active); the glutamate slope, % of max was 65.1%.

For `COc1cn(CC(=O)Nc2ccc3c(c2)OCO3)c(CSc2nnnn2C)cc1=O`, the compound max-min signal was determined as 0.0535; the glutamate response, % of max was 23.6% (inactive); the glutamate slope, % of max was determined as 48.2%.

In the case of `COc1ccc(Cl)cc1NC(=O)Nc1cc(N2CCCS2(=O)=O)ccc1C`, the compound max-min signal worked out at 0.0964; the glutamate response, % of max was 36.6% (inactive); the glutamate slope, % of max turned out to be 48.9%.

Consider `O=C(NCC1(c2cccs2)CC1)Nc1c(F)cccc1F`, for which the compound max-min signal was determined as 0.107; the glutamate response, % of max is 24.4% (inactive); the glutamate slope, % of max came out at 44%.

With `Cc1cc(C)c2c(n1)nn1c(-n3ccnc3)cc(C)nc21`, the compound max-min signal is 0.202; the glutamate response, % of max was 43.8% (inactive); the glutamate slope, % of max is 65.7%.

`Cc1cc(Cl)cc2sc(N(CC3CCCO3)C(=O)CN(C)S(C)(=O)=O)nc12` (stereo unspecified): the compound max-min signal was 0.075; the glutamate response, % of max is 26.5% (inactive); the glutamate slope, % of max amounted to 51.3%.

Regarding `COCC(C)(O)CNC(=O)Cc1cccc(C)c1` (stereo unspecified), the compound max-min signal came out at 0.0936; the glutamate response, % of max is 4.21% (active); the glutamate slope, % of max was found to be 14.9%.

As to `O=C(Nc1c2c(nn1-c1ccc(F)cc1)CSC2)C(=O)N1CCCCCC1`, the compound max-min signal is 0.071; the glutamate response, % of max was 32% (active); the glutamate slope, % of max was 43.4%.

`CCOC(=O)c1csc(NC(=O)Cn2cnc(C)cc2=O)n1`: the compound max-min signal was found to be 0.0863; the glutamate response, % of max is 36.3% (inactive); the glutamate slope, % of max was 51.4%.

With `Cc1nn(C2CCS(=O)(=O)C2)c2nc(-c3ccccc3)cc(C(=O)Nc3ccc(F)cc3F)c12` (stereo unspecified), the compound max-min signal turned out to be 0.0886; the glutamate response, % of max is 43% (inactive); the glutamate slope, % of max was found to be 54.9%.

For `Cc1nn(-c2ccccc2)c2ncc(C(=O)Nc3ccc(F)cc3F)c(Cl)c12`, the compound max-min signal is 0.0815; the glutamate response, % of max was 20.8% (inactive); the glutamate slope, % of max was 43.5%.

In the case of `COc1cn(CC(=O)Nc2ccc(NC(C)=O)cc2)c(CSc2ncccn2)cc1=O`, the compound max-min signal was found to be 0.0519; the glutamate response, % of max is 26.3% (inactive); the glutamate slope, % of max turned out to be 40.3%.

Turning to `CCCC(CCC)C(=O)N1CCN(c2ncnc3c2nnn3-c2ccc(OC)cc2)CC1`, the compound max-min signal worked out at 0.0796; the glutamate response, % of max was 50.3% (inactive); the glutamate slope, % of max stood at 57.2%.

Consider `CCOc1ccc(Nc2cc(C)nc3c4c(C)cc(C)nc4nn23)cc1`, for which the compound max-min signal stood at 0.205; the glutamate response, % of max is 36.4% (inactive); the glutamate slope, % of max came to 58.7%.

In the case of `COc1ccc(SCC(=O)Nc2sc3c(c2C(N)=O)CCN(C(C)=O)C3)cc1`, the compound max-min signal was found to be 0.106; the glutamate response, % of max is 34.1% (inactive); the glutamate slope, % of max came out at 58.5%.
